Test results reported in PubChem BioAssay (Tox21).
Records with an inconclusive call do not appear. Active and inactive are the calls of the source. Calls follow the shape of the dose curve; as a rule, active = well fitted curve in the direction sought with a large enough effect in the repeat runs; inconclusive = weak or mixed curves; inactive = no such curve, though single readings can be large; an effect the other way counts as inactive or inconclusive.

Columns and labels:
[1] = qHTS RealTime-Glo MT Cell Viability Assay in HepG2 cells - 40 hour (AID 1224870); also: nearly all actives have a fitted effect of over 50% in size
Method in brief: (§1)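 HepG2 cells (600/well) mixed with RealTime-Glo MT reagent, settled 5 h at 37 C/5% CO2 before compound addition. Nonlytic NanoLuc luminescence from viable-cell prosubstrate reduction read repeatedly during 40 h treatment at 37 C.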

[2] = A CellTox Green Cytotoxicity Assay to monitor cytotoxicity in HEK293 cells - 40 hour (AID 1224871); also: nearly all actives have a fitted effect of over 45% in size
Method in brief: (§2)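 Fluorescence from a DNA-binding dye excluded by viable cells was measured repeatedly in the same HEK293 wells (600 cells/well) during continuous compound exposure at 37 C. Each assay gives one read point: 0, 8, 16, 24, 32 or 40 h.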

[3] = qHTS RealTime-Glo MT Cell Viability Assay in HepG2 cells - 8 hour (AID 1224873); also: nearly all actives have a fitted effect of over 55% in size
Method in brief: as §1

[4] = qHTS RealTime-Glo MT Cell Viability Assay in HEK293 cells - 40 hour (AID 1224874); details: RealTime-Glo luminescence; max response: active compounds read low; also: nearly all actives have a fitted effect of over 50% in size; also: potency is read from the fitted curve at half-maximal effect
Method in brief: (§3)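 Luminescence, which tracks viable cell number through reduction of the prosubstrate to a NanoLuc substrate, was read over continuous 37 C culture. Cells (600/well) were premixed with reagent and rested 5 h before 23 nL of compound in DMSO was pinned.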

[5] = A CellTox Green Cytotoxicity Assay to monitor cytotoxicity in HEK293 cells - 24 hour (AID 1224875); also: series mostly up to about 77 µM; nearly all actives have a fitted effect of over 45% in size
Method in brief: as §2

[6] = A CellTox Green Cytotoxicity Assay to monitor cytotoxicity in HepG2 cells - 16 hour (AID 1224876); also: nearly all actives have a fitted effect of over 45% in size
Method in brief: (§4)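 Real-time cytotoxicity: fluorescence of a cell-impermeant cyanine dye binding DNA of dead HepG2 cells, measured repeatedly (0–40 h) during compound exposure at 37 C. Cells seeded 600/well with reagent, dosed after 5 h.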

[7] = qHTS RealTime-Glo MT Cell Viability Assay in HepG2 cells - 32 hour (AID 1224877); also: nearly all actives have a fitted effect of over 55% in size
Method in brief: (§5)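 qHTS, HepG2, 600 cells/well, RealTime-Glo (NanoLuc + prosubstrate) added with cells; 5 h preincubation; DMSO compound addition; 37 C; luminescence at 0/8/16/24/32/40 h.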

[8] = A CellTox Green Cytotoxicity Assay to monitor cytotoxicity in HepG2 cells - 24 hour (AID 1224878); also: nearly all actives have a fitted effect of over 45% in size; also: potency is read from the fitted curve at half-maximal effect
Method in brief: as §4

[9] = A CellTox Green Cytotoxicity Assay to monitor cytotoxicity in HepG2 cells - 40 hour (AID 1224879); also: nearly all actives have a fitted effect of over 40% in size; also: potency is read from the fitted curve at half-maximal effect
Method in brief: as §4

[10] = qHTS RealTime-Glo MT Cell Viability Assay in HEK293 cells - 0 hour (AID 1224880); also: nearly all actives have a fitted effect of over 45% in size; also: potency is read from the fitted curve at half-maximal effect; as to activity change, negative = cytotoxicity: top concentration of the series differs between compounds
Method in brief: as §3

[11] = A CellTox Green Cytotoxicity Assay to monitor cytotoxicity in HEK293 cells - 32 hour (AID 1224881); also: nearly all actives have a fitted effect of over 40% in size
Method in brief: as §2

[12] = A CellTox Green Cytotoxicity Assay to monitor cytotoxicity in HepG2 cells - 0 hour (AID 1224882); also: nearly all actives have a fitted effect of over 35% in size
Method in brief: as §4

[13] = A CellTox Green Cytotoxicity Assay to monitor cytotoxicity in HepG2 cells - 32 hour (AID 1224883); also: nearly all actives have a fitted effect of over 50% in size
Method in brief: as §4

[14] = A CellTox Green Cytotoxicity Assay to monitor cytotoxicity in HEK293 cells - 8 hour (AID 1224884); also: nearly all actives have a fitted effect of over 35% in size
Method in brief: as §2

[15] = qHTS RealTime-Glo MT Cell Viability Assay in HepG2 cells - 16 hour (AID 1224885); also: nearly all actives have a fitted effect of over 50% in size
Method in brief: as §5

[16] = qHTS RealTime-Glo MT Cell Viability Assay in HEK293 cells - 24 hour (AID 1224886); also: nearly all actives have a fitted effect of over 50% in size; also: potency is read from the fitted curve at half-maximal effect; as to activity change, negative = cytotoxicity: top concentration of the series differs between compounds
Method in brief: (§6)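 Assay medium contained NanoLuc luciferase plus cell-permeant prosubstrate, added with HEK293 cells at 600 cells/well. After 5 h at 37 C/5% CO2 compounds were added; plates stayed at 37 C for 40 h with serial luminescence reads.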

[17] = qHTS RealTime-Glo MT Cell Viability Assay in HEK293 cells - 8 hour (AID 1224887); also: nearly all actives have a fitted effect of over 50% in size; also: potency is read from the fitted curve at half-maximal effect; as to activity change, negative = cytotoxicity: top concentration of the series differs between compounds
Method in brief: as §3

[18] = A CellTox Green Cytotoxicity Assay to monitor cytotoxicity in HEK293 cells - 16 hour (AID 1224888); also: nearly all actives have a fitted effect of over 35% in size
Method in brief: as §2

[19] = qHTS RealTime-Glo MT Cell Viability Assay in HepG2 cells - 0 hour (AID 1224889); also: nearly all actives have a fitted effect of over 50% in size; also: potency is read from the fitted curve at half-maximal effect
Method in brief: as §5

[20] = qHTS RealTime-Glo MT Cell Viability Assay in HEK293 cells - 16 hour (AID 1224872)
Method in brief: as §6
% is scaled to controls: 0 for no effect and ±100 for the full control effect.

CCCCC[C@H](O)/C=C/[C@H]1[C@H](O)CC(=O)[C@@H]1C/C=C\CCCC(=O)O
inactive: Potency [1] | Potency [2] | Potency [3] | max response [4] 19.7% | Potency [5] | Potency [6] | Potency [7] | Potency [8] | Potency [9] | Potency [10] | Potency [11] | Potency [12] | Potency [13] | Potency [14] | Potency [15] | Potency [16] | Potency [17] | Potency [18] | Potency [19]

CC(=O)Oc1cccc(O)c1
inactive: Potency [1] | Potency [2] | Potency [3] | max response [4] -0.489% | Potency [5] | Potency [6] | Potency [7] | Potency [9] | Potency [10] | Potency [11] | Potency [12] | Potency [13] | Potency [14] | Potency [15] | Potency [16] | Potency [18] | Potency [19]

OCC(CO)n1cnc(-c2ccc(F)cc2)c1-c1ccnc(Oc2ccccc2)n1
inactive: Potency [1] | Potency [2] | Potency [20] | Potency [3] | Potency [5] | Potency [6] | Potency [7] | Potency [8] | Potency [9] | Potency [10] | Potency [11] | Potency [12] | Potency [13] | Potency [14] | Potency [15] | Potency [16] | Potency [17] | Potency [18] | Potency [19]

CCCC(=O)OC(=O)CCC
inactive: Potency [1] | Potency [2] | Potency [20] | Potency [3] | Potency [5] | Potency [6] | Potency [7] | Potency [8] | Potency [9] | Potency [10] | Potency [11] | Potency [13] | Potency [14] | Potency [16] | Potency [17] | Potency [18] | Potency [19]

Nc1nc2ccc(OC(F)(F)F)cc2s1
inactive: Potency [1] | Potency [2] | Potency [20] | Potency [3] | Potency [5] | Potency [6] | Potency [7] | Potency [8] | Potency [10] | Potency [11] | Potency [13] | Potency [14] | Potency [15] | Potency [17] | Potency [18] | Potency [19]

CCCCCCCC(=O)OCCCCCC
inactive: Potency [1] | Potency [2] | Potency [3] | Potency [5] | Potency [6] | Potency [7] | Potency [8] | Potency [9] | Potency [10] | Potency [11] | Potency [12] | Potency [13] | Potency [14] | Potency [15] | Potency [18] | Potency [19]
active: Potency [4] 3.47 µM | Potency [16] 3.89 µM

CCCCCCCC/C=C\CCCCCCCC(=O)OCCO
active: Potency [17] 57.8 µM
inactive: Potency [1] | Potency [2] | Potency [3] | max response [4] -0.425% | Potency [5] | Potency [6] | Potency [7] | Potency [8] | Potency [9] | Potency [10] | Potency [11] | Potency [12] | Potency [14] | Potency [15] | Potency [16] | Potency [18]

CC(C)(C)CCCCCCOC(=O)c1ccccc1C(=O)OCCCCCCC(C)(C)C
inactive: Potency [1] | Potency [2] | Potency [3] | max response [4] 7.13% | Potency [5] | Potency [6] | Potency [7] | Potency [9] | Potency [10] | Potency [11] | Potency [12] | Potency [13] | Potency [14] | Potency [15] | Potency [16] | Potency [17] | Potency [18] | Potency [19]

O=C(NS(=O)(=O)/C=C/c1ccccc1)c1ccc(F)cc1Cl
inactive: Potency [1] | Potency [2] | Potency [20] | Potency [3] | Potency [5] | Potency [7] | Potency [11] | Potency [12] | Potency [15] | Potency [16] | Potency [17] | Potency [18]
active: Potency [8] 54.9 µM | Potency [9] 54.9 µM | Potency [10] 12.3 µM | Potency [19] 19.5 µM

C=C(C)C(=O)OCCC(F)(F)C(F)(F)C(F)(F)C(F)(F)C(F)(F)C(F)(F)F
inactive: Potency [1] | Potency [2] | Potency [20] | Potency [3] | max response [4] 0.419% | Potency [9] | Potency [10] | Potency [11] | Potency [12] | Potency [14] | Potency [15] | Potency [16] | Potency [17] | Potency [18] | Potency [19]

COc1cc(NCc2ccc3nc(N)nc(N)c3c2C)cc(OC)c1OC
inactive: Potency [1] | Potency [2] | Potency [3] | Potency [5] | Potency [6] | Potency [7] | Potency [8] | Potency [9] | Potency [10] | Potency [11] | Potency [12] | Potency [13] | Potency [14] | Potency [15] | Potency [18] | Potency [19]
active: Potency [4] 0.0239 µM

c1ccc2sc(SSc3nc4ccccc4s3)nc2c1
inactive: activity change, negative = cytotoxic [1] -0.0307% [at 15.8 µM] | cytotoxicity increase [2] 14.8% [at 15.8 µM] | activity change, negative = cytotoxicity [20] -1.01% [at 15.8 µM] | viability change, negative = cytotoxic [3] 2.86% [at 15.8 µM] | max response [4] 15.6% | cytotoxicity increase [6] 2.16% [at 15.8 µM] | cytotoxicity [8] 3.43% [at 15.8 µM] | cytotoxicity increase [9] 16.6% [at 15.8 µM] | activity change, negative = cytotoxicity [10] -1.35% [at 15.8 µM] | cytotoxicity increase [11] 13.3% [at 15.8 µM] | cytotoxicity [12] 0.139% [at 15.8 µM] | cytotoxicity increase [13] 4.1% [at 15.8 µM] | cytotoxicity increase [14] 3.51% [at 15.8 µM] | activity change, negative = cytotoxicity [16] 4.46% [at 15.8 µM] | activity change, negative = cytotoxicity [17] 0.0342% [at 15.8 µM] | activity change [18] 10.5% [at 15.8 µM, active compounds read high] | activity change, negative = cytotoxicity [19] 0.525% [at 15.8 µM]
